Data published in PubChem BioAssay (NCATS).
Values joined by “and” are separate entries in the source; they are usually repeats but may differ in a detail not shown here. Equal values may be shown once. Inconclusive results are not listed. A number with no mark means an inactive call. Active and inactive are the calls of the source. Calls come from the whole dose curve; as a rule, active = well fitted inhibition curve with a large enough effect; inconclusive = small, poorly fitted or top-dose-only effect; inactive = no such curve, though single readings can be large or run the other way. Where a SMILES comes first, the peptide text is derived from it. [ ]: non-standard residue; d: D form. pGlu = O=C1CC[C@@H](C(=O)O)N1; Thz = O=C(O)[C@@H]1CSCN1
% is set by controls: 0 for no effect and ±100 for the full control effect.

Assay: Primary qHTS for inhibitors of nuclear receptor binding SET domain protein 2 (NSD2) in an RCH-ACV wild type WT cells (2C) (AID 1645877); note: nearly all actives have a fitted effect of over 70% in size
Details: RCH-ACV (leukaemia line) NSD2 WT (2C) viability, CellTiter-Glo, 72 h; series mostly up to 44.9 µM; activity change, negative = cell killing: at the top concentration
Text: Assay Provider: Jonathan D. Licht, MD
University of Florida College of Medicine, Gainesville, FL
Mutations in epigenetic regulators are common in relapsed pediatric acute lymphoblastic leukemia (ALL). Here, we uncovered the mechanism underlying the relapse of ALL driven by an activating mutation of the NSD2 histone methyltransferase (p.E1099K). […] Correction of this mutation restored glucocorticoid sensitivity. The transcriptional response to glucocorticoids was blocked in NSD2 mutant cells due to depressed glucocorticoid receptor (GR) levels and the failure of glucocorticoids to autoactivate GR expression. […] Pre-treatment of NSD2 p.E1099K cell lines and PDX samples with PRC2 inhibitors reversed glucocorticoid resistance in vitro and in vivo.
High-throughput drug screening of isogenic RCH-ACV cell lines was performed at the National Center for Advancing Translational Science (NCATS), National Institutes of Health as previously described (1). Briefly, isogenic RCH-ACV NSD2 p.E1099K mutant (9B) and WT cells (2C) were plated at 500 cells/well in a 1536-well plate with a 72-hour incubation with compounds prior to addition of CellTiter-Glo to assess cell viability. NCATS libraries screened include: NPC, MIPE 5.0, Kinase and NPACT. To determine compound activity in the qHTS assay, the concentration-response data for each sample was plotted and modeled by a four-parameter logistic fit yielding IC50 and efficacy (maximal response) values. The area under the curve (AUC) of the dose-response curve ensures both efficacy (magnitude of cell killing) and potency (concentration that elicits cell killing) are accounted for in the analysis of activity.
1. Tobie D Lee, Olivia W Lee, Kyle R Brimacombe, Lu Chen, Rajarshi Guha, Sabrina Lusvarghi, Bethilehem G Tebase, Carleen Klumpp-Thomas, Robert W Robey, Suresh V Ambudkar, Min Shen, Michael M Gottesman, Matthew D Hall. A High-Throughput Screen of a Library of Therapeutics Identifies Cytotoxic Substrates of P-glycoprotein. Mol Pharmacol. 2019, Nov;96(5):629-640.
With `C/C(=N\O)c1ccc(OCC(=O)N2CCCCC2)cc1` the “activity change, negative = cell killing” value was -4.2%. In the case of `O=C(O)Cc1ccc2c(c1)C(=O)c1ccccc1CO2`, the “outcome” value is reported as “inactive”. In the case of `Nc1nc2ccc([N+](=O)[O-])cc2s1`, the Potency is reported as 19.3 µM (active). With `COC(=O)c1nc(Cl)c(Cl)nc1N` the Potency was 0.0376 µM (active). With `Cc1ccc(O)c(-n2nc3ccccc3n2)c1` the “activity change, negative = cell killing” value was -15.6%. With `COc1cc(NC(C)CCCN)c2ncccc2c1` (stereo not given) the Potency was 5.31 µM (active). With `Cc1c(Nc2ncccc2C(=O)O)cccc1C(F)(F)F` the “activity change, negative = cell killing” value was -10.3%. With `CS(=O)(=O)c1ccc(-n2nc(C(F)(F)F)cc2-c2ccc(F)cc2)cc1` the “activity change, negative = cell killing” value was -30.2%. For `C=CCCCCCCCCC(=O)O`, the “outcome” value was “inactive”. For `Cc1c(N)c(=O)n(-c2ccccc2)n1C`, the “activity change, negative = cell killing” value was 1.85%. In the case of `CC(C)OC(=O)c1cc(C(=O)OC(C)C)cc([N+](=O)[O-])c1`, the “activity change, negative = cell killing” value is reported as -18.4% [at 91.9 µM]. For `CN(C)CCn1nnnc1SCC1=C(C(=O)O)N2C(=O)[C@@H](NC(=O)Cc3csc(N)n3)[C@H]2SC1`, the “activity change, negative = cell killing” value was -24.5%. With `Cc1onc(-c2c(F)cccc2Cl)c1C(=O)N[C@@H]1C(=O)N2[C@@H]1SC(C)(C)[C@@H]2C(=O)O` the “activity change, negative = cell killing” value was -15.7%. In the case of `CCCCN(CC)c1nc(C)nc2c1c(C)cn2-c1c(C)cc(C)cc1C`, the “activity change, negative = cell killing” value is reported as -19%. For `C#C[C@]1(O)CC[C@H]2[C@@H]3CCc4cc(O)ccc4[C@H]3CC[C@@]21C`, the Potency was 18.8 µM (active) and 10.5 µM (active). For `N=C(N)N`, the “outcome” value was “inactive”. In the case of `COC(=O)C1=C(C)NC(C)=C(C(=O)OC)C1c1cccc(NC(=O)NCCCN2CCC(c3cccc(OC)c3)CC2)c1`, the Potency is reported as 4.59 µM (active). In the case of `COc1ccnc2c1CCCCC2S(=O)c1nc2ccccc2[nH]1` (stereo not given), the “activity change, negative = cell killing” value is reported as -29.3%. With `CC(=O)c1ccc(OCC(=O)N2CCCCC2)cc1` the “activity change, negative = cell killing” value was -25.5%. For `CCCSc1ccc2nc(NC(=O)OC)[nH]c2c1`, the Potency was 0.266 µM (active). With `O=C(/C=C/c1ccc(O)cc1)c1ccc(O)cc1O` the Potency was 5.25 µM (active). With `Brc1c(Br)c(Br)c2n[nH]nc2c1Br` the “activity change, negative = cell killing” value was -12.4%. For `CC(C(=O)O)c1ccc(C(=O)c2ccccc2)s1` (stereo not given), the “activity change, negative = cell killing” value was 8.23%. For `CC1(C)S[C@@H]2[C@H](NC(=O)[C@H](N)c3ccccc3)C(=O)N2[C@H]1C(=O)O`, the “outcome” value was “inactive”. With `CCC1C(=O)OCC1Cc1cncn1C` (stereo not given) the “activity change, negative = cell killing” value was 9.64%. With `CC1(C)[C@@H](O[C@H]2O[C@H](C(=O)O)[C@@H](O)[C@H](O)[C@H]2O[C@@H]2O[C@H](C(=O)O)[C@@H](O)[C@H](O)[C@H]2O)CC[C@]2(C)[C@H]3C(=O)C=C4[C@@H]5C[C@@](C)(C(=O)O)CC[C@]5(C)CC[C@@]4(C)[C@]3(C)CC[C@@H]12` the “activity change, negative = cell killing” value was -6.34% [at 17.3 µM]. In the case of `O=C(OCc1ccccc1)c1ccccc1`, the “activity change, negative = cell killing” value is reported as -19.2%. In the case of `O=C(O)CC1CC(c2ccccc2)=NO1` (stereo not given), the “activity change, negative = cell killing” value is reported as -15.6% [at 17.3 µM]. In the case of `CN[C@H](CC(C)C)C(=O)N[C@H]1C(=O)N[C@@H](CC(N)=O)C(=O)N[C@H]2C(=O)N[C@H]3C(=O)N[C@H](C(=O)N[C@H](C(=O)O)c4cc(O)cc(O)c4-c4cc3ccc4O)[C@H](O)c3ccc(c(Cl)c3)Oc3cc2cc(c3O[C@@H]2O[C@H](CO)[C@@H](O)[C@H](O)[C@H]2O[C@H]2C[C@](C)(N)[C@H](O)[C@H](C)O2)Oc2ccc(cc2Cl)[C@H]1O`, the “activity change, negative = cell killing” value is reported as 8.94% [at 17.3 µM]. In the case of `COC(=O)C1=C(C)NC(C)=C(C(=O)OCC(C)=O)C1c1ccccc1[N+](=O)[O-]` (stereo not given), the Potency is reported as 11.9 µM (active). In the case of `O=C(CS)Nc1ccccc1`, the “activity change, negative = cell killing” value is reported as -6.55%. For `CCOC(=O)N1CCN(/[N+]([O-])=N/Oc2ccc([N+](=O)[O-])cc2[N+](=O)[O-])CC1`, the Potency was 5.9 µM (active). In the case of `O=C(O)c1ccccc1Nc1cccc(C(F)(F)F)c1`, the “activity change, negative = cell killing” value is reported as 2.67%. With `CCCCCCCCCCCC(=O)[O][Sn]([CH2]CCC)([CH2]CCC)[O]C(=O)CCCCCCCCCCC` the “activity change, negative = cell killing” value was -9.02%. With `O=Cc1ccc(O)c(O)c1O` the Potency was 16.8 µM (active). In the case of `COC(=O)[C@H]1[C@H]2C[C@@H]3c4[nH]c5cc(OC)ccc5c4CCN3C[C@H]2C[C@@H](OC(=O)/C=C/c2cc(OC)c(OC)c(OC)c2)[C@@H]1OC`, the “activity change, negative = cell killing” value is reported as -24.1% [at 17.3 µM]. With `O=c1[nH]c2ccccc2n1CCCN1CCN(C(c2ccccc2)c2ccccc2)CC1` the Potency was 23.7 µM (active). For `COc1cccc2c1C(=O)c1c(O)c3c(c(O)c1C2=O)C[C@@](O)(C(=O)CO)C[C@@H]3O[C@H]1C[C@H](N)[C@H](O[C@@H]2CCCCO2)[C@H](C)O1`, the Potency was 0.0038 µM (active). For `Nc1ncnc2c1c(I)cn2[C@@H]1C[C@H](N)[C@@H](O)[C@H]1O`, the Potency was 23.1 µM (active). With `O=C1CC[C@@H](C(=O)N2CSC[C@H]2C(=O)O)N1` ([pGlu]-[Thz]-OH) the “outcome” value was “inactive”.
